Mtb MbtI inh = MbtI salicylate synthase inhibitors, primary screen, biochemical, fluorescence intensity; 100,000 compounds, 0.89% hits; inhibition, % (concentration not given with the values); P9WFX0; purified MbtI enzyme, fluorescence intensity read-out; AID 493033, 2011; in the data active = inhibition mostly above about 56%, no sharp cut-off; inactive = mostly below about 77%
AID504770 = growth inhibition of E. coli YBA685, primary screen, V. cholerae RctB inhibitors; E. coli YBA685 rctB-dependent plasmid, OD600 growth, 3 h; active compounds read low; z-score (concentration not given with the values); 130,000 compounds, 0.27% hits; in the data active = z-score below about -2, passing the limit was not always enough
PV pol inh = poliovirus RdRp elongation inhibitors, primary screen, biochemical, fluorescence polarization, total intensity; Genome polyprotein (Poliovirus type 1 (strain Mahoney)), P03300; poliovirus polymerase elongation; active compounds read low; % elongation, % (compound at 16.7 µg/mL); 150,000 compounds, 0.66% hits; in the data active = % elongation below about 90%
Mtb MenB inh = M. tuberculosis MenB inhibitors, primary screen, biochemical, absorbance | 1,4-dihydroxy-2-naphthoyl-CoA synthase (Mycobacterium tuberculosis (strain ATCC 25618 / … | inhibition, % (test concentration not listed) | 100,000 compounds, 0.43% hits | MenB enzyme assay, absorbance read-out; in the data active = inhibition above about 21%, passing the limit was not always enough
Target sequence (P9WNP5 whole entry, looked up): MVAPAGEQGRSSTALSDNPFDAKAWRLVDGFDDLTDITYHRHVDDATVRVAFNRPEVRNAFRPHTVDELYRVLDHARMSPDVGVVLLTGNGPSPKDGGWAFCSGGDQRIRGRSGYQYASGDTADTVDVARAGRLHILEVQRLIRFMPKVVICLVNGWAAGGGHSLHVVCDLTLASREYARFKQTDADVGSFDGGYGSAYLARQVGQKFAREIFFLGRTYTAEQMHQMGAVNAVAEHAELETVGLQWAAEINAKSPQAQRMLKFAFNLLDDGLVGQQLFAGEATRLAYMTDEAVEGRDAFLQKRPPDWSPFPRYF
Starred values were filed as active, the others as inactive. Shown are actives, neighbours in structure and some others; about 1.4% of the full set was active somewhere.

CCOc1ccc(NC(=O)CC2C(=O)N(c3ccccc3)C(=S)N2CCCN2CCN(C)CC2)cc1 (centres undefined) was read as Mtb MbtI inh 7, AID504770 0.95, PV pol inh 102 and Mtb MenB inh 8.
For Cc1ccc(-n2c(C)cc(P(=S)(N3CCOCC3)N3CCOCC3)c2C)c(C)c1 the results were Mtb MbtI inh 69*, AID504770 -0.3, PV pol inh 92 and Mtb MenB inh -133.
`CCCc1nc(=S)c2ccccc2[nH]1` gave Mtb MbtI inh 92*, AID504770 -0.45, PV pol inh 102 and Mtb MenB inh -26.
Screening Nc1nc2c(ccc3[nH]c(=O)c(=O)[nH]c32)s1 returned Mtb MbtI inh 3, AID504770 0.8, PV pol inh 97 and Mtb MenB inh -9.
Screening c1ccc(-c2nc(N3CCCCC3)c3ccccc3n2)cc1 returned Mtb MbtI inh 55, AID504770 -0.15, PV pol inh 101 and Mtb MenB inh 33*.
For O=c1[nH]c(CN2CCNCC2)nc2ccccc12 the results were Mtb MbtI inh -123, AID504770 0.05, PV pol inh 98 and Mtb MenB inh -10.
Screening O=c1c(Cl)c[nH]n(-c2ccccc2)c1=O returned Mtb MbtI inh 8, AID504770 -0.8, PV pol inh 100 and Mtb MenB inh 8.
O=C(CSc1nc2c(c(=O)[nH]1)CSC2)c1ccc(Cl)cc1 was read as Mtb MbtI inh 82*, AID504770 -0.65, PV pol inh 101 and Mtb MenB inh 2.
`Cc1nn(-c2ccc(Cl)cc2)c2sc(C(=O)NC3=NCCS3)cc12` gave Mtb MbtI inh 113, AID504770 0.85, PV pol inh 101 and Mtb MenB inh 10.
`N/C(Cc1nc2ccccc2[nH]1)=N\O` gave Mtb MbtI inh -3, AID504770 -0.3, PV pol inh 106 and Mtb MenB inh 44*.
`CC(=O)N1C(=Nc2ccccc2C)SCC1(C)C` gave Mtb MbtI inh 5, AID504770 1.7, PV pol inh 104 and Mtb MenB inh 18.
N#CCn1cc(/C=C2\C(=O)NC(=O)N(c3cccc(F)c3)C2=O)c2ccccc21 was read as Mtb MbtI inh 74*, AID504770 1.9, PV pol inh 101 and Mtb MenB inh -24.
For CC(C)(CNc1nsc2ccccc12)N1CCOCC1 the results were Mtb MbtI inh 50, AID504770 -0.85, PV pol inh 89* and Mtb MenB inh 2.
`N#CC(C#N)=CNC1CCSC1` (centres undefined) gave Mtb MbtI inh 14, AID504770 0.1, PV pol inh 100 and Mtb MenB inh 0.
For Nc1cccc2cccc(C(=O)O)c12 the results were Mtb MbtI inh -7, AID504770 -0.8 and PV pol inh 89*.
For C=CCN1C(=O)/C(=C\c2ccc(OCc3ccccc3C#N)cc2)C(=O)NC1=S the results were Mtb MbtI inh 74*, AID504770 -0.35, PV pol inh 102 and Mtb MenB inh -56.
`COc1cc2c(cc1OC)CC(C(=O)O)NC2` (centres undefined) gave Mtb MbtI inh -2, AID504770 1, PV pol inh 103 and Mtb MenB inh 32*.
For CCn1c(NCc2ccccc2)nc2ccccc21 the results were Mtb MbtI inh 2, AID504770 0.4, PV pol inh 100 and Mtb MenB inh 38*.
`CCN(CC)c1cc(-c2cccs2)nc(SCC(=O)c2cccs2)c1C#N` gave AID504770 1.9, PV pol inh 77* and Mtb MenB inh -5.
`CCCOc1ccc(S(=O)(=O)n2cc(Br)c(=O)[nH]c2=O)cc1` gave Mtb MbtI inh 82* and AID504770 0.2.
`O=C(Nc1ccc(-c2csc(-c3ccccc3)n2)cc1)c1cccs1` gave AID504770 1.9, PV pol inh 106 and Mtb MenB inh -68.
Screening O=C1CN=C(Nc2ccc(F)cc2)N1C1CCCC1 returned Mtb MbtI inh -1, AID504770 -0.25, PV pol inh 102 and Mtb MenB inh -33.
CC1CCCCN1C(=O)c1ccccc1NS(=O)(=O)c1ccc(F)cc1 (centres undefined) was read as Mtb MbtI inh -3, AID504770 -0.1, PV pol inh 101 and Mtb MenB inh 41*.
COc1ccccc1CC(=O)Nc1cccc(NC(C)=O)c1 was read as AID504770 -0.9, PV pol inh 99 and Mtb MenB inh -1.
For CC1(C)Cc2ccccc2C2=NNC(=O)C2=N1 the results were Mtb MbtI inh 5, AID504770 -0.75, PV pol inh 84* and Mtb MenB inh 6.
N#Cc1ccccc1N1C(=O)C=CC1=O was read as AID504770 -3.5*.
For Cc1ccc(-c2csc3nnc(SCC(N)=O)n23)cc1 the results were Mtb MbtI inh 4, AID504770 1.1, PV pol inh 102 and Mtb MenB inh 37*.
`O=C(Nc1sc2c(c1Sc1nnnn1-c1ccccc1)CCCC2)c1ccccc1` gave Mtb MbtI inh -64, AID504770 1.5, PV pol inh 103 and Mtb MenB inh 15.
For CN(C)CCN1CCNCC1 the results were Mtb MbtI inh -1, AID504770 1.1, PV pol inh 103 and Mtb MenB inh 34*.
For Cc1sc(NC(=O)Cn2nc(C(F)(F)F)cc2C)c(C(N)=O)c1C the results were AID504770 0.05, PV pol inh 68* and Mtb MenB inh 3.
Cc1nnc2n1NC(=Nc1ccc(Br)cc1)CS2 was read as AID504770 0.1.
For CN1CCN(CCNC(=O)c2cnn(-c3ccccc3)c2-n2cccc2)CC1 the results were Mtb MbtI inh -4, AID504770 0.05, PV pol inh 102 and Mtb MenB inh 1.
For c1ccc(N2CN3CN2CN3c2ccccc2)cc1 the results were Mtb MbtI inh -220, AID504770 1.5, PV pol inh 104 and Mtb MenB inh -4.
CCCN1C(=O)S/C(=C\c2cn(CC(=O)N3CCOCC3)c3ccccc23)C1=O was read as Mtb MbtI inh 0, AID504770 -0.15, PV pol inh 102 and Mtb MenB inh -24.
`O=C(CC(NC(c1ccccc1)c1ccccc1)C(=O)O)c1ccc(Cl)cc1` (centres undefined) gave AID504770 -1.1, PV pol inh 98 and Mtb MenB inh 72*.
`COc1ccc(Cl)cc1N=Cc1sccc1C` gave Mtb MbtI inh -3, AID504770 -1 and PV pol inh 105.
For CCc1ccc(C(=O)c2cnc3cc4c(cc3c2N2CCCC2)OCCO4)cc1 the results were Mtb MbtI inh 3, AID504770 1.6, PV pol inh 103 and Mtb MenB inh 3.
N#Cc1c(N)cc(N)nc1SCc1ccc(Cl)c(Cl)c1 was read as Mtb MbtI inh -5, AID504770 0.3, PV pol inh 101 and Mtb MenB inh -17.
`NCc1ccc(C(=O)O)o1` gave Mtb MbtI inh -7, AID504770 0.75, PV pol inh 100 and Mtb MenB inh -22.
Screening C=CCn1c(SC)nc2c1c(=O)[nH]c(=O)n2C returned Mtb MbtI inh 96*, AID504770 0.55, PV pol inh 99 and Mtb MenB inh -28.

Assay outcomes from PubChem BioAssay.
